BoNT-A LC inh2 = BoNT A light chain protease inhibition; multiplex microsphere protease substrate cleavage, flow cytometry; inhibition, % at 10 µM; 360,000 compounds, 0.17% hits
Anthrax LF prot = blocks Bacillus anthracis lethal factor protease; P15917; multiplex microsphere protease cleavage assay, LF; inhibition, % at 10 µM; 360,000 compounds, 0.12% hits
Autofluor counter = compound fluorescence in toxin protease inhibitor counterscreen; compound autofluorescence counterscreen, microsphere flow cytometry; hits give high values; fluorescence intensity (test concentration not listed); 360,000 compounds, 3.1% hits; AID 624483; in the data active = fluorescence intensity above about 16000; inconclusive = no clear call, values can overlap the other calls
BoNT F protease = inhibitors of Botulinum neurotoxin F light chain protease; Multiplex microsphere protease cleavage assay, flow cytometry; inhibition, % at 10 µM; 360,000 compounds, 0.22% hits; AID 588497; in the data active = inhibition above about 35%, passing the limit was not always enough; inconclusive = no clear call, values can overlap the other calls
TcdB GH inh = TcdB glycohydrolase inhibition. P18177. TcdB glycohydrolase enzymatic assay, plate reader. inhibition, % at 9.99 µM. 350,000 compounds, 0.24% hits. AID 652162; in the data active = inhibition above about 10%
Each line names hits and unclear results; the compound was inactive in the other large screens. Many of the other results were omitted from the sample, so hits are more common in it than they were. Rule as the data show it, unless noted: active = inhibition above about 30%; inconclusive = no clear call, values can overlap the other calls; inactive = below that.

CCN(CC)CCCNC(=O)Cn1nc(-c2ccccc2)ccc1=O	Autofluor counter 20162 (no result: TcdB GH inh)
Cc1nc2ncnn2c(C)c1CCC(=O)NC(C)c1ccc2c(c1)OCCO2 (stereo unspecified)	Autofluor counter 22862 (no result: TcdB GH inh)
O=C(Cn1nc(-c2ccccc2)ccc1=O)NCCN1CCN(c2cccc(Cl)c2)CC1	Autofluor counter 21385 (no result: TcdB GH inh)
CCNC(=O)[C@H]1[C@H](CO)[C@H]2Cn3c(ccc(-c4cccc(F)c4)c3=O)[C@@H]1N2C(=O)c1cnccn1	none (no result: BoNT-A LC inh2, Anthrax LF prot, Autofluor counter, BoNT F protease)
CN(C)CCN(C)Cc1c2ccccc2c(CN(C)CCN(C)C)c2ccccc12	BoNT-A LC inh2 33
O=C(CSCc1ccccc1Cl)Nc1ccc2c(c1)OCCO2	BoNT-A LC inh2 inconclusive, Autofluor counter 20949 (no result: TcdB GH inh)
Brc1ccc(OCc2ccccc2)c(CNCc2ccncc2)c1	Autofluor counter 16749 (no result: TcdB GH inh)
CCCn1nc2ccccc2c1P(=N)(N1CCOCC1)N1CCOCC1	BoNT-A LC inh2 inconclusive, Autofluor counter 20501 (no result: TcdB GH inh)
Cc1ccccc1-c1nc2sc(-c3ccccc3)cc2c(=O)o1	BoNT-A LC inh2 inconclusive, Autofluor counter 17440 (no result: TcdB GH inh)
CCOC(=O)c1sc(=S)n(-c2cc(F)ccc2F)c1N	Autofluor counter 24008 (no result: TcdB GH inh)
COc1ccc(-c2cc3ccccc3oc2=O)cc1NC(=O)c1ccc([N+](=O)[O-])o1	Autofluor counter 23372 (no result: TcdB GH inh)
CCCC(O)C#Cc1cnc2c(c1)C(=O)N([C@H](C)CO)C[C@H](C)[C@H](CN(C)C(=O)NC(C)C)O2 (stereo partly specified)	none (no result: BoNT-A LC inh2, Anthrax LF prot, Autofluor counter, BoNT F protease)
CCCCCC(=O)N/N=C/c1cccs1	Autofluor counter 22461
CCCC#Cc1cnc2c(c1)C(=O)N([C@@H](C)CO)C[C@H](C)[C@H](CN(C)C(=O)NCCC)O2	none (no result: BoNT-A LC inh2, Anthrax LF prot, Autofluor counter, BoNT F protease)
C[C@@H]1CCCCO[C@H](CN(C)Cc2ccc(C(=O)O)cc2)[C@H](C)CN([C@H](C)CO)C(=O)c2cc(NC(=O)CCCN(C)C)ccc2O1	none (no result: BoNT-A LC inh2, Anthrax LF prot, Autofluor counter, BoNT F protease)
O=C([C@@H]1[C@@H](CO)[C@@H]2Cn3c(ccc(-c4ccc(F)cc4)c3=O)[C@H]1N2)N1CCCCC1	none (no result: BoNT-A LC inh2, Anthrax LF prot, Autofluor counter, BoNT F protease)
CSCCC(NC(=O)c1ccccc1)C(=O)NC1CC1 (stereo unspecified)	BoNT-A LC inh2 inconclusive, Autofluor counter 23748 (no result: TcdB GH inh)
N#C[C@H]1[C@H](c2ccccc2C2=CCCC2)[C@@H](CO)N1C(=O)CN1CCOCC1	none (no result: BoNT-A LC inh2, Anthrax LF prot, Autofluor counter, BoNT F protease)
S=c1[nH]nc(Cc2ccccc2)n1-c1ccccc1	BoNT-A LC inh2 inconclusive, Autofluor counter 19172 (no result: TcdB GH inh)
CCOC(=O)CSC1=C(C#N)C(c2ccccc2Cl)C(C(=O)OC)C(=O)N1 (stereo unspecified)	Autofluor counter 20786 (no result: TcdB GH inh)
CC(C)[N+]1=C2C=CC=CC=C2SC12C([N+](=O)[O-])=CC(=[N+]([O-])[O-])C=C2[N+](=O)[O-] (stereo unspecified)	BoNT-A LC inh2 41, BoNT F protease inconclusive
CCNC(=O)C[C@H]1CC[C@H]2[C@H](COc3ccc(NC(=O)c4cccs4)cc3C(=O)N2C)O1	none (no result: BoNT-A LC inh2, Anthrax LF prot, Autofluor counter, BoNT F protease)
O=C(Nc1ccc(N2CCOCC2)c(Cl)c1)c1ccc(Cl)cc1	TcdB GH inh 22
Cc1ccc(C(=S)NCS(=O)(=O)c2ccc(C)cc2)cc1	Autofluor counter 23970 (no result: TcdB GH inh)
Cc1c(C(=O)Nc2ccccc2-c2ccccc2)cccc1[N+](=O)[O-]	Autofluor counter 20236 (no result: TcdB GH inh)
Cc1ccc(-n2c(=S)sc3c(=O)n(-c4ccccc4C)c(SCC(=O)O)nc32)cc1C	none
CCn1c(=O)c2ccccc2n2c(SCC(=O)N3CCCc4ccccc43)nnc12	Autofluor counter 24095
CCOC(=O)C1CCCCN1C(=O)CCc1c(C)nc2ncnn2c1C (stereo unspecified)	Autofluor counter 21476 (no result: TcdB GH inh)
CCOC(=O)N1CCN(C(=O)CSc2ccc3nnc(-c4ccncc4)n3n2)CC1	none
CCCC#Cc1ccc([C@@H]2[C@H]3CN(S(=O)(=O)c4ccccc4C)CC(=O)N3[C@H]2CO)cc1	none (no result: BoNT-A LC inh2, Anthrax LF prot, Autofluor counter, BoNT F protease)
CO[C@H]1CN(C)C(=O)c2ccc(NC(=O)C3CC3)cc2OC[C@@H](C)N(C(=O)c2cccnc2)C[C@@H]1C	none (no result: BoNT-A LC inh2, Anthrax LF prot, Autofluor counter, BoNT F protease)
Cc1noc(C)c1NC(=O)Nc1cccc2c1O[C@H](CN(C)S(=O)(=O)c1cccs1)[C@H](C)CN([C@H](C)CO)C2=O	none (no result: BoNT-A LC inh2, Anthrax LF prot, Autofluor counter, BoNT F protease)
CCCn1c(-c2ccc(OC)cc2)nc2nc3ccccc3nc21	Autofluor counter 22319 (no result: TcdB GH inh)
CCOc1ccccc1-c1n[nH]c(=S)o1	Autofluor counter 17280
CC(C)CC(=O)NC(=S)Nc1cccc(NC(=O)c2ccccc2)c1	none
COc1cc(/C=C\C(=O)NCc2ccc3[nH]c(C)cc3c2)cc(OC)c1OC	none
